# Bioassay records: PubChem, National Center for Advancing Translational Sciences (NCATS)
# G9a inh – blocks human histone lysine methyltransferase G9a. 8.8% of 350,000 active. Q96KQ7. AID 504332. G9a H3K9 monomethylation, AlphaScreen, 2 h. Potency, µM (doses to about 102 µM), for inactives: at the highest dose activity, negative = inhibition, most hits filed as inhibitors; also: % is scaled to controls: 0 for no effect and ±100 for the full control effect; nearly all actives have a fitted effect of over 75% in size
# Target sequence (Q96KQ7 913-1193 limits assumed): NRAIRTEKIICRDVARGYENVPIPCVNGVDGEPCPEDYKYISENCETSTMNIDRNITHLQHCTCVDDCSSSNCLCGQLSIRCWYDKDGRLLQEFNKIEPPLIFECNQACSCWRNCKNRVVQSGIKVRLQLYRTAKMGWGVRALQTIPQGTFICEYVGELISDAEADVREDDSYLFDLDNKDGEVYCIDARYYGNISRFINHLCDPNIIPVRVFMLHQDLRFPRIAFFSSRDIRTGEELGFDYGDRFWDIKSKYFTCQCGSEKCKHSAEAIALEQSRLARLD
#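 G9a (20 nM) was preincubated 15 min with compound, then reacted 2 h at room temperature with 500 nM biotin-H3K9 peptide and 20 µM SAM. Monomethyl-H3K9 detected by AlphaScreen using anti-H3K9me1 antibody.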
# HP1b binding inh – blocks HP1-beta chromodomain binding to methylated histone tails. AlphaScreen HP1-beta / biotin-H3K9me3 peptide binding. Potency, µM (titrated, usually from 114 µM), inactives show at the top dose activity change, negative = inhibition, hits mostly inhibitors. P83916. 0.56% of 390,000 active. AID 540317; also: nearly all actives have a fitted effect of over 70% in size
# Target sequence (P83916 whole entry, looked up): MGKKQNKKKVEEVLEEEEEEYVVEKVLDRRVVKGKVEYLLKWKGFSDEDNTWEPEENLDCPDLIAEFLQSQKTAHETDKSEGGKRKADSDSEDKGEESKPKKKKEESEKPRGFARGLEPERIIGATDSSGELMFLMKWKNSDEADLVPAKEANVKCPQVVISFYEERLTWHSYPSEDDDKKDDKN
#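 HP1-beta protein (50 nM final) preincubated 30 min at room temperature with biotinylated H3(1-18)K9me3 peptide (50 nM) in PBS pH 7.4, 0.01% Tween-20, then compound added for 30 min. AlphaScreen streptavidin donor/nickel chelate acceptor beads (10 ug/mL final), 30 min dark, luminescence read.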
# BAZ2B block – blocks human BAZ2B; Q9UIF8; AlphaScreen BAZ2B-H3K14Ac peptide displacement; Potency, µM (highest dose often 114 µM), for the others: top-dose activity change, negative = inhibition, hits mostly inhibitors; 4.4% of 360,000 active; AID 504333; also: % is scaled to controls: 0 for no effect and ±100 for the full control effect; nearly all actives have a fitted effect of over 60% in size
#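 Protein-peptide AlphaScreen: BAZ2B 50 nM, b-H3K14Ac 50 nM, 1x PBS pH 7.4 + 0.01% Tween-20. Preincubation 30 min RT; cpd 30 min RT (top 110 uM); beads 20 min RT, light-protected.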
# L3MBTL1 inh – L3MBTL1 (human) inhibition; AlphaScreen L3MBTL1–H3K9me1 peptide binding; Potency, µM (top dose mostly 57.1 µM), for the others: at the highest dose activity, negative = inhibition, most hits filed as inhibitors; 0.66% of 230,000 active; also: % is scaled to controls: 0 for no effect and ±100 for the full control effect; nearly all actives have a fitted effect of over 60% in size
#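 L3MBTL1 (50 nM) pre-complexed 30 min with biotinylated H3(1-15)K9me1 peptide (75 nM), then compounds added for 30 min at room temperature; AlphaScreen streptavidin donor/nickel chelate acceptor beads (10 ug/mL final) read after 30 min dark incubation.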
# JMJD2A Tudor – JMJD2A Tudor domain (human) inhibition; AlphaScreen JMJD2A-Tudor / H3K4me3 peptide binding; O75164; 4.4% of 390,000 active; Potency, µM (series often up to 114 µM), for the others: top-dose activity change, negative = inhibition, hits mostly inhibitors; AID 504339; also: % is scaled to controls: 0 for no effect and ±100 for the full control effect; nearly all actives have a fitted effect of over 50% in size
# Starred values were filed as active, the others as inactive; ? = inconclusive; / = no result shown; [ ] = remark or other dose. Most compounds without a hit are left out; they make up all but 11% or so of the library. Calls follow the shape of the dose curve; as a rule, active = well fitted inhibition curve with a large enough effect; inconclusive = small, poorly fitted or top-dose-only effect; inactive = no such curve, though single readings can be large or run the other way. Potency is read from the fitted curve at half-maximal effect.
SMILES,G9a inh,HP1b binding inh,BAZ2B block,L3MBTL1 inh,JMJD2A Tudor
COc1ccc2nc(C)cc(N3CCN(S(=O)(=O)c4ccccc4F)CC3)c2c1,-10%[12.7 µM],7%,-5%,2%,-28%
COc1ccc(CCNc2nc(-c3cccnc3)cs2)cc1OC,/,-6%,?,-6%,-35%
COc1ccc(OC)c2[nH]c(C(=O)O)cc12,?,-6%,-1%,-8%,89µM*
C=CCc1ccc(OCCCOc2ccc(C)cc2OC)c(OC)c1,-1%,41%,59%,/,-6%[11.4 µM]
CCN1CCN(c2cc(C)c3cc(NC(=S)N4CCC5(CC4)OCCO5)ccc3n2)CC1,?,17%,-1%,/,-27%
O=C(NCCc1c[nH]c2ccccc12)c1ccc(Br)o1,/,16%,/,-7%,-26%
Cc1cc(C)nc(/N=C2\NC(=O)CC(C(=O)O)N2c2ccc(F)c(Cl)c2)n1 (configuration not stated),-45%,/,-20%,-24%,/
O=C(O)c1cc([N+](=O)[O-])c(NCc2cccnc2)c([N+](=O)[O-])c1,45µM*,8%,?,22%,2%
CC(C)Oc1ccc(C(=O)Nc2ccc(N(C)C)cc2)cc1,3.5µM*,-19%,12%,-11%,?
CC(=O)Nc1ccc(N=NN2CCOCC2)cc1,8.9µM*,?,-20%,/,-12%
CCN1CCN(c2ccc(S(=O)(=O)N3CCOCC3)cc2NC(=O)c2cc(Cl)nc3ccccc23)CC1,45µM*,13%,4%,-3%,-7%
C=C1C[C@@]23C[C@]1(O)CC[C@@H]2[C@]12C=C[C@@H](O)[C@](C)(C(=O)O1)[C@H]2[C@H]3C(=O)O,8%[21.5 µM],/,/,/,/
CCOC(=O)c1[nH]c(C)c(CCC(=O)Nc2ccc(Br)c(C)c2)c1C,-3%[59 µM],9%[57 µM],0%,/,-21%
COc1ccc(S(=O)(=O)N(C(=O)c2ccncc2)c2ccc(OC(=O)c3ccncc3)cc2)cc1,35µM*,1%,-5%,/,-25%
CCCOc1ccc(N2C(=O)CC(SCCN)C2=O)cc1 (configuration not stated),3.5µM*,26%,-6%,6%,-6%
O=C(O)c1ccccc1C(=O)NCC(O)c1ccccc1 (configuration not stated),7.9µM*,38%,1%,-3%,-4%
O=S(=O)(c1cc(Cl)ccc1Cl)N1CCN2CCCC2C1 (configuration not stated),-9%,22%,-9%,-5%,0%
CC(=O)N1CCn2c3c(c4cc(C)ccc42)CCCC31 (configuration not stated),-10%[12.7 µM],-19%,35µM*,-18%,-33%
Cc1ccc2cccc(OC(=O)c3ccc4c(c3)OCCO4)c2n1,8.9µM*,27%,/,-1%,?
Cc1ccc(/C=N/Nc2nc(C)cc(C)n2)cc1,?,35%,-24%,-1%,-8%
Cc1cc(Nc2cccc([N+](=O)[O-])c2)c2cccc(C)c2n1,/,16%,-11%,-4%,-32%
CN(C)CCNC(=O)c1coc(=O)c(Br)c1,16µM*,12%,?,0%,?
Cc1ccc2c(Cl)c(Cc3ccccc3)c(=S)[nH]c2n1,/,?,/,/,32µM*
COc1ccc(S(=O)(=O)NCC(c2ccc3c(c2)OCO3)N2CCOCC2)cc1 (configuration not stated),1%[0.501 µM],7%,-3%,-13%,-13%
Cc1ccsc1/C=N/Nc1nc2ccccc2[nH]1,6%[59 µM],-2%,-37%,-16%,?
SMILES,G9a inh,HP1b binding inh,BAZ2B block,L3MBTL1 inh,JMJD2A Tudor
COc1ccc(N2CCN(C(=O)c3cc(-c4cccs4)nc4ccccc34)CC2)cc1,22µM*,-31%,?,-24%,?
COc1ccccc1CNS(=O)(=O)CCNC1CCCCC1,/,50%,/,/,-14%
Cc1c(C)n(C)c2ccc(C(=O)NCCCN3CCCC3)cc12,50µM*,-5%,?,/,?
CCOc1cc(C(=O)NCCc2csc(-c3ccc(C)cc3)n2)cc(OCC)c1OCC,18%[59 µM],17%[57 µM],7%,/,-7%
N#Cc1c(-c2ccccc2)cc(-c2ccccc2)nc1SCC(O)CS(=O)(=O)Cc1ccc(Cl)cc1 (configuration not stated),1.8µM*,?,-14%,/,?
COc1cc2c(C(=O)N3CCN(c4ccc(F)cc4)CC3)cn(CC(C)C)c(=O)c2cc1OC,-5%[59 µM],11%,-5%,/,-22%
CCOc1ccccc1CNC(=O)CCn1c(=O)c2cccn2c2ccc(F)cc21,4%[59 µM],78%,5%,/,3%
Cc1ccc(OCCSc2nc3ccc(NC(=O)c4ccc5c(c4)OCO5)cc3s2)cc1,-5%[59 µM],28%,-7%,/,-8%
N#Cc1ccc(OCC(=O)NN2Cc3ccccc3C2=N)cc1,-40%,15%,2%,14%,?
Cc1ccc2[nH]c(=O)c3cc(C(=O)NCc4cccc(Cl)c4)sc3c2c1,-3%[59 µM],64%,12%,/,-4%
COc1ccc(C(=O)C(C)OC(=O)CCN2C(=O)C3CC=CCC3C2=O)cc1 (configuration not stated),7.9µM*,24%,18%,35%,-5%
C=CCNC(=O)CSc1nnc(-c2cccs2)o1,1%,16%,-23%,4%,-11%
COc1ccc(-n2c(C)cc(/C=C3\C(=N)N4N=C(CC(=O)N5CCOCC5)SC4=NC3=O)c2C)c(OC)c1,8%,-3%[57 µM],?,/,?
COc1ccc(C2/C(=C(\O)c3ccc4c(c3)OCCO4)C(=O)C(=O)N2Cc2ccco2)c(OC)c1 (configuration not stated),?,-7%,?,-15%,?
Cn1cccc1/C=C1\SC(=S)N(NC(=O)c2cccc(Cl)c2)C1=O,22µM*,?,28µM*,-16%,28µM*
Cc1nn(-c2ccc(N3CCCC3)nn2)c(C)c1CCC(=O)NCc1ccc(F)cc1,0%[59 µM],75%,79µM*,/,-8%
O=C(C1Cc2ccccc2CN1C(=O)c1ccccc1)N1CCN(c2ccccc2)CC1 (configuration not stated),/,-29%,71µM*,?,?
COc1ccc(-c2ncccc2OC(=O)C23CC4CC(CC(C4)C2)C3)cc1OC,45µM*,-5%,-6%,?,-29%
Cc1oc(=O)c(NC(=O)c2ccccc2)cc1C(N)=O,-6%,42%,-1%,7%,-6%[11.4 µM]
N#Cc1cn(N2CCCCC2)c(=O)[nH]c1=O,11%,22%,-3%,/,-4%
COc1cccc(N=CC=C2OC(C)(C)C(C)(C)O2)c1,35µM*,38%,1%,/,-20%
Cc1cc(C)c(NC(=O)Cn2c(=O)n(Cc3ccc(C(=O)NCc4ccco4)cc3)c(=O)c3sccc32)c(C)c1,-9%[59 µM],63%,50µM*,/,-4%
O=C(Cc1csc(-c2ccccc2)n1)NCc1ccccc1F,13%[59 µM],/,7%,2%,/
